Assay results: paper PMC4336329 (PLoS ONE, 2015)
Among all 310,000 compounds or so, about 14,000 (4.5%) showed an effect of 50% or more. Effects have a minus sign here. The sample as a whole holds a higher share of strong results than the screen did.

biological target: human ether-à-go-go-related gene (hERG) potassium channel (human, UniProt Q12809); assay: primary screen, population patch clamp on CHO cells stably expressing hERG; higher = less effect of the substance
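Further: peak tail current of the secondary pulse compared with the same well before compound.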

Chain of human ether-à-go-go-related gene (hERG) potassium channel (Q12809 whole entry, looked up): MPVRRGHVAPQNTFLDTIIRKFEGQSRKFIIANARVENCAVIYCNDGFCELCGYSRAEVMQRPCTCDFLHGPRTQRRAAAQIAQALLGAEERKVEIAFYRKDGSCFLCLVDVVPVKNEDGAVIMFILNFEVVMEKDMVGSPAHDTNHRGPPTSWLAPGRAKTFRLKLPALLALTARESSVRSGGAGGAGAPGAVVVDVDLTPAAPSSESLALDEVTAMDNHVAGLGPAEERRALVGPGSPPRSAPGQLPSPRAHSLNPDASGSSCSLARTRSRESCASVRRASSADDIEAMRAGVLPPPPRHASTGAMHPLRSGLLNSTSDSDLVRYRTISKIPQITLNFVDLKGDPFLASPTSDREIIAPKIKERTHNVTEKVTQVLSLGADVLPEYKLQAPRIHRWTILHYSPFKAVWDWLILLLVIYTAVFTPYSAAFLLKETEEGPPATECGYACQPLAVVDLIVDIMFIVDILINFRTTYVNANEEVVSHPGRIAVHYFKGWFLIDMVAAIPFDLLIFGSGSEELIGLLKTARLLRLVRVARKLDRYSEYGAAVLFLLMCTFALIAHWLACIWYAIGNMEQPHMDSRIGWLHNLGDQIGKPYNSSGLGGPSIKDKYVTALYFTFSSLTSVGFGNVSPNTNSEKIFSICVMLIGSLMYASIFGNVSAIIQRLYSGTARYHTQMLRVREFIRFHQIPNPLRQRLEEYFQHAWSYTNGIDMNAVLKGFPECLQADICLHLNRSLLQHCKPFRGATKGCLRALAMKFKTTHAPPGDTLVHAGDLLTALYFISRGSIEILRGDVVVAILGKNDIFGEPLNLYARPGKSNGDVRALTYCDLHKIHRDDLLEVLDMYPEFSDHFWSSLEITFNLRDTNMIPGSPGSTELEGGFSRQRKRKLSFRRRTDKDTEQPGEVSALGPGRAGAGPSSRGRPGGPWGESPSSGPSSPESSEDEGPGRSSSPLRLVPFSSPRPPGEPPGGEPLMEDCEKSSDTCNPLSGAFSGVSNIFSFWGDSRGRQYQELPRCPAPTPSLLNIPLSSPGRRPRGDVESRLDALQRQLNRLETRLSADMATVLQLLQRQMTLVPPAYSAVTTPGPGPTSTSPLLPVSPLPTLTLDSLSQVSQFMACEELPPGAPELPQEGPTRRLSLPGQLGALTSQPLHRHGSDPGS

SMILES	hERG current change (%, negative = inhibition) at 10uM [%]
CC1CCCCC1NC(=O)CCNS(=O)(=O)c1ccc2c(c1)CCC(=O)N2 (stereo not shown)	6.25
O=C(NCC(O)c1ccccc1)c1ccc(Cl)c(S(=O)(=O)N2CCCC2)c1 (stereo not shown)	-0.367
Br.O=C(CN1C2=NCCN2c2ccccc21)c1cccs1	-31.3
O=c1cc2c(nn1Cc1ccccc1)-c1ccccc1CC2	-17.6
COc1ccc(/C(O)=C/C(=O)C(=O)Nc2c(C)n(C)n(-c3ccccc3)c2=O)cc1	8.01
C=C(C)CNC(=S)NN=C1c2ccccc2-c2ccccc21	6.79
COc1ccc(CNCC(O)(c2ccc(Cl)cc2)c2ccc(Cl)cc2)cc1OC	-30.9
CCOC(=O)c1cccc(N2C(N)=NC(N)=NC2(C)C)c1.Cl	-1.9
CCOc1ccccc1CN1CCCC(CNS(=O)(=O)c2ccc(OC)cc2)C1 (stereo not shown)	-63.7
COc1ccc(N2CCN(CC(=O)Nc3ccccc3SC)CC2)cc1	-5.77
Clc1ccc(-c2nnc3sc(Cc4cccs4)nn23)c(Cl)c1	-55.7
CC(C)(O)C#Cc1ccc(C(=O)N2CCN(c3ccc(Cl)cc3)CC2)cc1	-9.19
CCOC(=O)c1sc2nc(C)nc(NCc3ccc(F)cc3)c2c1C	17.2
Cc1ccc(N2CC(C(=O)NCCS(=O)(=O)N3CCN(c4ccccc4F)CC3)CC2=O)cc1 (stereo not shown)	13.2
Cc1cc2c(c(=O)n1CCN(C)C)C(c1ccc(Br)cc1)C(C#N)=C(N)O2 (stereo not shown)	-58.5
O=C(NCc1ncc(C(F)(F)F)cc1Cl)Nc1ccccc1	3.57
COc1ccc(CCC(C)N2CCOCC2)cc1 (stereo not shown)	2.71
Cc1cc(N2CCOCC2)n2cc(-c3ccccc3)nc2n1	-50.1
COC(=O)CCCC(=O)N1CCCC(N(C)CCc2ccccc2)C1 (stereo not shown)	-40.6
CCc1nccn1CCC(=O)N1CCc2c([nH]c3ccccc23)C1CC(C)C (stereo not shown)	-53.9
COc1cccc(COc2ccc3c(C)c(Cc4ccccc4)c(=O)oc3c2)c1	6.98
COC(=O)c1ccc(Sc2ccccc2NS(=O)(=O)c2ccc(OC)cc2)nc1	9.67

SMILES	hERG current change (%, negative = inhibition) at 10uM [%]
Clc1ccc(CN=C2Nc3ccccc3CS2)cc1	14.9
COc1ccc(CCNC(=O)C2CCN(C(=O)c3ccc(Cl)cc3)CC2)cc1	-12.8
COc1ccc(Oc2ccc(C(F)(F)F)cc2NC(=O)c2ccc(OC)cc2)cc1	12.5
CCOC(=O)N1CCN(Cc2cn3ccccc3n2)CC1.O=C(O)C(=O)O	21.9
CC(C)NC(=O)c1cc(-c2cccs2)on1	-4.89
CN=C1SC(C(=O)O)CC(=O)N1C (stereo not shown)	19.1
COc1ccc(NC(=O)c2ccc(-n3c(C)ccc3C)cc2)c(OC)c1	-24.3
CCCn1nc(Oc2nc(NCC)nc(NCC)n2)ccc1=O	1.1
CC(=O)NCCc1nc2cc(NC(=O)COc3cccc(C)c3)ccc2n1C	6.53
COc1ccc(CN2CCN(Cc3ccccc3F)CC2)c(OC)c1.O=C(O)C(=O)O	-68.5
COC(=O)Cn1cnc2sc(C)c(S(=O)(=O)N3CCN(c4ccccc4OC)CC3)c2c1=O	-5.55
Cc1c(C(=O)N2CC(C)OC(C)C2)sc2nc(-c3ccc(F)cc3)cn12 (stereo not shown)	-38.4
COc1ccc(NC(=O)OCCN2CCN(Cc3ccccc3)CCC2=O)cc1	-9.25
COc1ccccc1N1CCN(C(=O)c2cccc3c(=O)c(C)c(-c4ccccc4)oc23)CC1	-31.2
O=C(CN1CCN(c2ccc(F)cc2)CC1)Nc1nccs1	-1.39
CCc1ccc(N=C2NC(=O)/C(=C/c3ccc(OCC(=O)O)cc3)S2)cc1	14.6
Cc1ccccc1NC(=O)c1nn(C)c(C(=O)Nc2ccccc2C)c1[N+](=O)[O-]	0.0696
COCCOC1CCN(Cc2cn(Cc3ccccc3)nc2-c2cc3ccccc3o2)CC1	-67
COc1ccc(C2c3ccc(O)cc3Oc3ncn4nc(-c5cccnc5)nc4c32)cc1OC (stereo not shown)	-56.9
Cc1ccnn1CC(=O)N/N=C/c1ccc2c(c1)OCO2	-7.72
Cc1ccc2sc(N(CCCN(C)C)C(=O)c3ccc(Br)s3)nc2c1C.Cl	-71.7
CN1CCN(Cc2nc3ccccc3c(=O)n2Cc2nc(-c3ccc([N+](=O)[O-])cc3)cs2)CC1	-73.8

SMILES	hERG current change (%, negative = inhibition) at 10uM [%]
O=C(CCCN=C1NS(=O)(=O)c2ccccc21)OCc1cc([N+](=O)[O-])cc2c1OCOC2	-14.7
CCOc1ccccc1N1CCN(C(=O)CNC(=O)c2sc3ccccc3c2Cl)CC1	17.4
Cc1cccc(N2CCN(C(=O)CCNC(=O)Cn3ccc4ccccc4c3=O)CC2)c1C	-55.5
Cc1ccc2nc(Nc3ccc(C)c(C)c3)c3nncn3c2c1	14.5
COCCn1c(SCC(=O)N2CCCc3ccccc32)nc2ccccc2c1=O	-72.6
CCc1cccc(CC)c1NC(=O)c1cccc(S(=O)(=O)N2CCN(C)CC2)c1	-4.14
CC1(C)C2C/C(=N\O)C(C)(/[N+]([O-])=C/c3cccc([N+](=O)[O-])c3)CC21 (stereo not shown)	-10.7
CCOC(=O)c1c(-c2ccccc2)csc1NC(=O)c1ccc(S(=O)(=O)N2CCOCC2)cc1	9.29
Cn1cc(C(=O)OCC(=O)NC2CCCC2)c2ccccc21	7.9
COc1ccc(-n2nc(C(=O)NCC3CCCO3)c3ccccc3c2=O)cc1 (stereo not shown)	31.7
O=C(Nc1ccc(F)cc1F)c1cccn(Cc2ccccc2)c1=O	13.1
O=C(Nc1ccc(Cl)cc1C(=O)c1ccccc1)c1ccccc1	3.76
COCCN1CCN(Cc2cn[nH]c2-c2cc3ccccc3o2)CC1	-6.62
O=C(CN(c1ccccc1)S(=O)(=O)c1ccccc1)Nc1ccc(F)cc1	22.6
CCOC(=O)Cn1c(=N)n(Cc2ccccc2F)c2ccccc21.Cl	-28.3
CCOc1ccccc1C(=O)NC(C(=O)NCc1ccc(F)cc1)C(C)C (stereo not shown)	-14.7
CC(=O)Nc1ccc(NC(=O)CSc2ccc(-c3cccs3)nn2)cc1	11.4
Cc1oncc1-c1cn2ccccc2n1	6.61
Cc1ccc(CN2CCN(Cc3cnc(C)s3)CC2CCO)cc1 (stereo not shown)	-19.4
CC(C)C(=O)N1CCN(c2ccccc2NC(=O)c2cc([N+](=O)[O-])ccc2N2CCOCC2)CC1	-67.2
Cc1c(C(=O)NNC(=O)c2ccncc2)oc2ccc(Br)cc12	-68.5
Oc1ccc2ccccc2c1CN1CCOCC1	-6.06

SMILES	hERG current change (%, negative = inhibition) at 10uM [%]
O=[N+]([O-])c1cnn(-c2nc(-c3ccccc3)cc(C(F)(F)F)n2)c1	8.82
CC1CCCCC1NC(=O)c1cc2c(=O)n3ccccc3nc2n1C (stereo not shown)	4.32
C=CCc1ccc(OCC(O)CN2CCc3ccccc3C2)c(OC)c1.Cl (stereo not shown)	-68.8
CC1(c2nnc(-c3ccc(Cl)cc3)o2)CC(c2c(Cl)cccc2Cl)=NO1 (stereo not shown)	1.13
COc1ccccc1/C=C/C=N/N1CCN(c2ccccn2)CC1	-2.4
CC(NC(=O)COC(=O)c1ccc(CO)cc1)C1CC2CCC1C2 (stereo not shown)	7.65
O=C(C1CCCN1C(=O)c1cccs1)N1CCN(Cc2ccc3c(c2)OCO3)CC1 (stereo not shown)	-6.29
CN(CC(O)COc1ccccc1F)C1CCCCC1.Cl (stereo not shown)	2.08
O=C(Nc1cccc(Cl)c1N1CCOCC1)c1ccc([N+](=O)[O-])o1	2.67
O=C(COc1ccccc1)Nc1cc(S(=O)(=O)N2CCOCC2)ccc1N1CCCC1	-8.47
Cc1nnc(SCC(=O)N2CCCC2)n(N)c1=O	14.1
C=CCn1c(SCC(=O)Nc2cccc(C)c2)nnc1-c1cnccn1	-71.9
CN1CCN(Cc2cc(=O)oc3cc4c(cc23)CCC4)CC1	-8.2
COc1ccccc1-c1cnn2c(N3CCOCC3)cc(C)nc12	23.9
COc1ccc(CCC(=O)NCCS(=O)(=O)N2CCN(c3ccccc3F)CC2)cc1	-63.2
Clc1ncc(CN2CCN(Cc3ccccc3)CC2)s1	-4.52
COc1ccccc1NC(=O)C(C)OC(=O)c1ccc(-n2cnnn2)cc1 (stereo not shown)	-87.5
CCC(=O)NC(=S)NNC(=O)COc1ccc(Br)cc1	14.4
Cc1ccc(S(=O)(=O)n2c(C)nc3cc(C)ccc32)cc1	-3.01
